Measured values: PubChem BioAssay AID2289 (National Center for Advancing Translational Sciences (NCATS), 2010)
Screen size: about 340,000 compounds; about 3,300 (0.97%) were called active. Inconclusive results (about 9%) are left out. Calls follow the shape of the dose curve; as a rule, active = well fitted inhibition curve with a large enough effect; inconclusive = small, poorly fitted or top-dose-only effect, or effect the other way; inactive = flat fitted curve, though single readings scatter. Some of the results follow.

assay: qHTS Assay for Modulators of miRNAs and/or Inhibitors of miR-21; conditions: HeLa miR-21-FLuc reporter, luciferase luminescence, 48 h; actives lower the signal; also: nearly all actives have a fitted effect of over 55% in size
How it was run: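 HeLa cells stably expressing CMV-driven firefly luciferase with a downstream miR-21 binding sequence, endogenously expressing miR-21, were treated with titrations (up to about 40uM final) for 48 hours at 37 degree Celsius. Luciferase luminescence was read after lysis.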
Potency is read from the fitted curve at half-maximal effect.

Potency, active:
Cn1cccc1C(=O)N/N=C/c1c(Cl)cccc1Cl 2.07 µM
Cc1ccc2oc(-c3cccc(NC(=O)Cn4cnc5c(=O)n(C)c(=O)n(C)c54)c3)nc2c1 6.56 µM
CCn1c(O)c(/C=C2\C=Nc3ccccc32)sc1=Nc1ccccc1 7.36 µM
COc1cc(C2NC(=O)c3c(sc4c3CCN(C)C4)N2)ccc1OC(=O)c1ccccc1 (stereo unspecified) 13.1 µM
O=C(OCc1csc(-c2ccccc2)n1)c1ccccc1O 9.27 µM
N#Cc1c(-n2ncnc2-c2ccc(F)cc2)sc2c1CCCCC2 3.69 µM
Brc1ccc(/C=N/Nc2ccc3ccccc3n2)cc1 2.61 µM
O/N=C/c1ccc(OCc2ccccc2)c(Br)c1 3.69 µM
O=C(Nc1ccc(-c2nc3ccccc3s2)c(O)c1)C1=COCCO1 0.261 µM
O=C(O)c1ccc(N/N=C/C(Br)=C/c2ccccc2)cc1 1.17 µM
N=c1cc(C2(O)CCCCC2)n2c(nc3ccccc32)s1 0.185 µM
O=C(Nc1cc2c(cc1C(=O)O)OCCCO2)c1ccc(C(F)(F)F)cc1 7.36 µM
COc1ccc(-c2csc(N3CCSCC3)n2)cc1 10.4 µM
CC(NC(=O)c1cc(COc2ccccc2)on1)c1nccs1 (stereo unspecified) 2.07 µM
Cc1ccc(CSc2ccc(-c3ccco3)nn2)cc1 6.56 µM
Cc1cc2cc(CCNC(=O)c3cccs3)c(=O)[nH]c2cc1C 3.69 µM
CC(C)C(=O)NC(=S)Nc1sc2c(c1C(N)=O)CCCC2 6.56 µM
O=C(/C=C\Nc1ccc(Br)cc1)c1cccnc1 1.31 µM
O=C(Nc1nc2c(F)cc(F)cc2s1)c1ccc2c(c1)OCCO2 0.0826 µM
Cc1cc(O)c(-c2cc(C(=O)Nc3cccnc3)[nH]n2)cc1C 0.414 µM
O=C(COC(=O)c1cc2ccccc2oc1=O)Nc1ccc(F)cc1F 6.56 µM
Cc1ccsc1C(=O)NNC(=O)C1C2C=CC(C2)C1C(=O)O (stereo unspecified) 0.826 µM
CC12CN3CCN(CC(C3)/C1=N\NC(=O)c1ccccc1N)C2 10.4 µM
Cc1[nH]c2ccccc2c1N=Nc1cccc(C(=O)O)c1 1.85 µM
c1ccc2c(SCc3cn4ccccc4n3)nncc2c1 14.7 µM
CC(C)c1nn2c(=O)cc(COC(=O)c3cccs3)nc2s1 8.26 µM
COc1ccc2cc3cc(C(=O)N4CCCCCC4)oc3nc2c1 0.414 µM
c1ccc(N2CCN(c3cnc4ccccc4n3)CC2)cc1 1.04 µM
O=C(NC12CC3CC(CC(C3)C1)C2)c1ccc(-c2cccc(Cl)c2)o1 1.47 µM
Cc1ccccc1NC(=O)c1ccc2[nH]c(C)c(C)c2c1 1.31 µM
Cc1nc(-c2noc(-c3ccccc3Cl)n2)c(C(F)(F)F)o1 11.7 µM
COc1cccc(NC(=O)c2c(-c3ccc(C)cc3)nnc3ccccc23)c1 4.65 µM
O=C(Nc1ccc(Br)cc1)c1ccc2ncsc2c1 1.47 µM
Cc1cccc(C)c1NC(=O)/C(C#N)=C/c1ccc(-c2ccc(C(=O)O)cc2)o1 2.07 µM
COc1ccc(C2CC(=O)N(C)c3ccccc3S2)cc1OC (stereo unspecified) 18.5 µM
O=C(N/N=C/C=C/c1ccccc1)c1cccs1 7.36 µM
O=C(CSCc1ccccc1)N=Nc1c(O)[nH]c2ccccc12 16.5 µM
COc1ccc(Oc2ncnc3c2oc2ccccc23)cc1 11.7 µM
O=C(COC(=O)c1cccs1)c1ccc2c(c1)OCCO2 3.69 µM
O=C(NNC(=S)Nc1ccccc1)c1ccc(O)cc1 7.36 µM
CCN1CCN(c2ccc(NC(=O)c3ccccc3F)cc2Cl)CC1 2.93 µM
CCCn1cnc2cc(NCc3cccs3)ccc21 7.36 µM
COC(=O)c1sccc1N/N=C/c1ccc(OC)c(OC)c1OC 6.56 µM
COc1ccc(C(=O)C(OC(=O)c2ccccc2Cl)c2ccccc2)cc1 (stereo unspecified) 14.7 µM
CCOc1ccc(NC(=O)c2cccs2)c([N+](=O)[O-])c1 0.826 µM
CNc1oc(/C=C/c2cccc(OC)c2)nc1C#N 2.93 µM
COC(=O)c1c(-c2ccncc2)csc1NC(=O)c1ccoc1C 1.85 µM
N/C(=N\OC(=O)c1ccco1)c1ccc(Cl)cc1 4.65 µM
Cc1ccc2oc(-c3ccco3)cc(=O)c2c1 5.85 µM
Nc1ccc(C(=O)OCc2nc3ccccc3s2)cc1 16.5 µM
C/C(=N\Nc1ccc(Cl)c(C(=O)O)c1)c1ccccn1 16.5 µM
Cc1ccc2cc3cc(C(=O)N4CCCCCC4)oc3nc2c1 0.261 µM
Cc1cccc2c1-c1sc(C(=O)N3CCCCC3)cc1CO2 3.69 µM
NC(=O)c1cnn(-c2ccc3ccccc3c2)c1N 16.5 µM
CCn1c(/C=C/c2c[nH]c3ccccc23)nc2ccccc2c1=O 0.414 µM
Nc1ccc(-c2nnc(-c3ccc(N)cc3)o2)cc1 3.29 µM
CC(C)=CCN1CCN(Cc2cnc(N3CCOCC3)s2)CC1CCO (stereo unspecified) 1.65 µM
CNC(=O)c1ccc2nc(CCc3ccccc3)oc2c1 5.85 µM
O=C(CCc1ccccc1)Nc1cc2c(cc1Cl)OCCO2 2.61 µM
CCOc1ccc2nc(SCC(=O)c3cccs3)sc2c1 4.14 µM
CN(C)/N=C/c1ccc(OS(=O)(=O)c2ccccc2)cc1 3.29 µM
Cc1ccc(/C=N/Nc2ncc(Cl)cc2Cl)s1 3.69 µM
Cc1cccc(-c2cc3nc(C)cc(C)n3n2)c1 1.85 µM
O=C(Cc1cccs1)N/N=C/C=C/c1ccccc1[N+](=O)[O-] 6.56 µM
COc1ccccc1N=c1oc2cc(O)ccc2cc1C(=O)NCC1CCCO1 (stereo unspecified) 9.27 µM
Cc1c(/C(O)=C2/C(=O)C(=O)N(Cc3cccnc3)C2c2cccs2)cnn1-c1ccccc1 (stereo unspecified) 5.21 µM
CC(=O)c1sc(N/N=C\c2ccc(N(C)C)cc2)nc1C 0.927 µM
COC(=O)c1c(-c2cccs2)csc1NC(=O)COc1ccccc1 7.36 µM
O=C(Nc1ccc2c(c1)ncn2-c1ccccc1)c1ccco1 2.33 µM
CC(=O)Cn1cnc2sc(-c3ccccc3)cc2c1=O 4.14 µM
COc1ccc(CCN2CCCC(CN(C)C(=O)c3ccoc3)C2)cc1 (stereo unspecified) 6.56 µM
O=C1OC(c2ccccc2)=N/C1=C\N1CCCCC1 8.26 µM
O=[N+]([O-])c1cccc2ccc(/C=C/c3ccc(F)cc3)nc12 7.36 µM
CC(C)(C)Nc1nc(-c2ccc3c(c2)CCN3C(=O)C2CC2)cs1 1.47 µM
Cc1ccc(-n2nc3cc(C)c(NC(=S)NC(=O)/C=C/c4ccco4)cc3n2)cc1 3.69 µM
NC1=NC(=O)/C(=C/c2cn(Cc3ccccc3)c3ccccc23)S1 9.27 µM
